Columns and labels:
Assay in all cases: PBM binding z-score (relative to random genomic background probes); higher = stronger binding; sequences stand for … in GC…GCGATTGACAGCGTAGAATGAAGG
[1] = system: RARb homodimer (NR concentration 270 nM)
Outline: (§1)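 For binding z-scores, the reference was random background probes on custom Agilent 4×180K protein-binding microarrays. These arrays were incubated 1 h with ligand-free nuclear receptor dimers in PBS pH 7.4, 2% milk, 0.02% Triton X-100, 1 mM DTT, 0.2 mg/mL BSA and 0.4 mg/ml salmon testes DNA. Fluorescence was scanned after antibody detection of each partner (one per run) and regression-normalized.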

[2] = system: RARg:RXRa (NR concentration 270 nM, RXRa partner concentration 90 nM)
Outline: as §1

[3] = system: RARg homodimer (NR concentration 270 nM)
Outline: as §1

[4] = system: RXRa DBDmut IVT, anti-RXR (DBD mutation: RXRa K156A/R161A, NR concentration 90 nM)
Outline: as §1

[5] = system: RXRa homodimer (NR concentration 180 nM)
Outline: as §1

[6] = system: THRa:RXRa (NR concentration 90 nM, RXRa partner concentration 90 nM)
Outline: as §1

[7] = system: THRa homodimer (NR concentration 90 nM)
Outline: as §1

[8] = system: VDR:RXRa (NR concentration 270 nM, RXRa partner concentration 90 nM)
Outline: as §1

[9] = system: VDR homodimer (NR concentration 270 nM)
Outline: as §1

Sequence | PBM binding z-score [1] | PBM binding z-score [2] | PBM binding z-score [3] | PBM binding z-score [4] | PBM binding z-score [5] | PBM binding z-score [6] | PBM binding z-score [7] | PBM binding z-score [8] | PBM binding z-score [9]
ACAGACAGGTGAGTGAGGGTAACTCAGCTGGACG | 0.68 | 0.525 | 0.533 | -0.362 | 0.572 | 1.63 | 0.184 | 2 | 0.0737
CCTATTAGTTCACCATAAGGGCAACCGAAGCTCG | 3.48 | 4.31 | 2.61 | 2.82 | 1.69 | 3.37 | 1.73 | 2.6 | 2.41
TCATATAGGTAAAAGGTGAAAGGCGGTGTGGTAA | 1.54 | 1.65 | 0.736 | 1.76 | 2.97 | 1.56 | 0.329 | 1.39 | 0.251
TCGAGTAGGTTAGTCGGGTCATTCAGCCAACATA | 2.2 | 1.93 | 1.5 | 0.747 | 2.1 | 3.06 | 1.48 | 4.88 | 2.35
AGAACGAGGGCACGCTCAGTTGATAGCAGAGTAG | 1.02 | 1.9 | 2.25 | 1.94 | 1.28 | 1.82 | -0.0296 | 1.4 | 0.752
GGAACGAGCGCATTCGAGTTGATAGCATGGCGAT | -0.974 | -0.544 | -0.227 | 0.0101 | -0.607 | -0.857 | -1.27 | -0.761 | -0.406
CCTGCTAGGACATGGTCAGCTAATCTACAGTATG | -0.2 | -0.204 | 0.478 | 0.385 | -0.656 | 0.568 | -0.28 | -0.684 | -0.547
CCTATTAGTTGACCATAAGAGCAACCGAAGCTCG | 0.851 | 0.678 | 0.927 | 0.811 | 0.6 | 0.468 | 0.721 | 1.06 | 1.03
CGTCCAAGGTCATAGGAGGTCAGTGATGACAGAT | 5.33 | 6.66 | 6.93 | 3.97 | 6.5 | 5.4 | 3.25 | 6.43 | 4.59
GCAAACAGGTGAAACGCAGGTAACTCAGGGTGGC | 0.0626 | 0.796 | 0.0633 | -0.459 | 0.616 | 1.52 | -0.516 | -0.424 | -0.658
TTACCCAGGTGAAGGTCGTTGATCCCTCTGTAGA | 1.33 | 0.65 | 0.626 | -0.428 | 1.31 | 1.91 | 0.888 | 1.05 | 1.26
ATCTCGAGGTAACCAAGTTCAGTGAATGCCGAAC | 1.62 | 0.86 | 1.02 | 0.865 | 0.825 | 2.41 | 0.867 | 5.47 | 3.01
TATCCTAGGTCATGCGGGCCAGTATAGTGTCGGC | 3.12 | 4.06 | 4.98 | 1.6 | 3.59 | 3.43 | 1.91 | 3.5 | 1.29
TCTATTAGTTGATTAGGGCGACCGAAACAGCGGA | 0.492 | 0.141 | 0.348 | 1.14 | 0.378 | 0.191 | 0.249 | 0.776 | 0.212
ATCTCTAGGTAAGACTCAGTTCAGTGCAGAACGC | 0.696 | 0.23 | 0.29 | 0.644 | 0.206 | 0.914 | 0.919 | 0.866 | 1.71
CGTCCAAGGTCAAAGGTCAGTCAAGAGATGACGG | 5.67 | 8.89 | 8.17 | 4.11 | 10.3 | 4.85 | 2.87 | 6.84 | 3.58
TGTCGAAGTTCAAAGGTAACGTAAGTATCCACAC | 2.43 | 4.25 | 3.04 | 3.6 | 5.18 | 2.81 | -0.0887 | 3.71 | 2.72
CGAACTAGGTCTTCCAGGACAGTGAATACATTGA | 0.194 | 0.154 | 0.415 | 0.373 | -0.0434 | 1.71 | 0.787 | -0.0143 | 0.0101
AGAATGAGGTTACCACAGATCAGGGAAACGCTTG | 0.855 | 2 | 1.62 | 1.24 | 2.61 | 2.93 | 0.878 | 1.23 | 0.395
TCAGACAGGAGAAGGTAACTCAGGTACGCAGTCG | -0.2 | 0.286 | 0.356 | 1.23 | 0.47 | 0.913 | 0.177 | 0.714 | -0.0806
CCTGCTAGGTCAATTGTCAGCTAAAGCAGCTCGC | 2.38 | 3.24 | 3.98 | 1.77 | 1.41 | 2.02 | 0.418 | 0.479 | -0.128
TCTTGTAGATCAACAGGAGGTTAAGTAAGATCGA | 0.766 | 1.15 | 0.284 | 0.388 | 1.02 | 1.78 | -0.391 | 0.844 | -0.26
TAGCGTAGGTCATTCAGGGGCCAGTATAGAAAGC | 3.37 | 6.52 | 5.07 | 1.79 | 3.93 | 3.56 | -0.427 | 3.37 | 1.25
ATAGGTAGGTTAAGGGTCATTCAGGTTGGTTCGC | 4.42 | 5.12 | 3.74 | 2 | 6.15 | 3.71 | 2.58 | 5.65 | 4.7
ACTATTAGTTGACTTAGGGCAACCGATACGACGC | 0.899 | 0.818 | 1.01 | 0.684 | 0.661 | 1.53 | 0.316 | 0.152 | 0.121
TCATATAGGGAAAAGGTGAAAGTCGGTGTGGTAA | 2.04 | 1.27 | 0.821 | 2.07 | 1.93 | 1.27 | 0.582 | 1.29 | 0.643

Source: the supplement of paper PMC6555819
